# How the values were obtained:
# Assay in all cases: PBM; 200 nM protein, PBS
# Settings in all cases: dsDNA, one strand shown
# HOXC10 = HOXC10 (Homo sapiens, UniProt Q9NYD6 254-340)
# HOXC9 = HOXC9 (Homo sapiens, UniProt P31274 178-260)
# HOXD13 [1] = biological target: HOXD13 (Homo sapiens, UniProt P35453 263-343, T313R)
# HOXD13 [2] = biological target: HOXD13 (Homo sapiens, UniProt P35453 263-343)
# HOXD13 [3] = biological target: HOXD13 (Homo sapiens, UniProt P35453 263-343, T313A)
# NKX3-2 [4] = biological target: NKX3-2 (Homo sapiens, UniProt P78367 192-278, P234S)
# Sequence of NKX3-2 (Homo sapiens, UniProt P78367 192-278, P234S) (P78367 192-278 P234S): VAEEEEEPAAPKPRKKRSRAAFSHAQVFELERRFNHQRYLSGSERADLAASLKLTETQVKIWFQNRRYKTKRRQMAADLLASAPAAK
# NKX3-2 [5] = biological target: NKX3-2 (Homo sapiens, UniProt P78367 192-278)
# Sequence of NKX3-2 (Homo sapiens, UniProt P78367 192-278) (P78367 192-278): as the sequence (P78367 192-278 P234S) above, with S43P counted along it
# Sequence of HOXC9 (P31274 178-260): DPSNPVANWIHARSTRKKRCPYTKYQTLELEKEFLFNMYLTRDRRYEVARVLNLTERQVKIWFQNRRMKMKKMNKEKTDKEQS
# Sequence of HOXC10 (Q9NYD6 254-340): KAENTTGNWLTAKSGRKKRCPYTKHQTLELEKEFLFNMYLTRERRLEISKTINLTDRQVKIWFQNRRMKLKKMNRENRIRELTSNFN
# Sequence of HOXD13 (Homo sapiens, UniProt P35453 263-343) (P35453 263-343): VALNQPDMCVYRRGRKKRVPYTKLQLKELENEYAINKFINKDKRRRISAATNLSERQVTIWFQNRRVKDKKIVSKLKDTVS
# Sequence of HOXD13 (Homo sapiens, UniProt P35453 263-343, T313R) (P35453 263-343 T313R): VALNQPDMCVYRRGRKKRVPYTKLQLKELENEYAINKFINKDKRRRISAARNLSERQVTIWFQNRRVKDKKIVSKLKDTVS
# Sequence of HOXD13 (Homo sapiens, UniProt P35453 263-343, T313A) (P35453 263-343 T313A): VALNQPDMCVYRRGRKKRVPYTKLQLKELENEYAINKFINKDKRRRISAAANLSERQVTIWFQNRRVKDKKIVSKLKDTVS
sequence,measurement,setting,value
ATTAATGA,binding signal,HOXC10,"12.5 upbm affinity estimate (log intensity, higher = more binding, comparable within an allelic series)"
same,binding signal,HOXC9,"13 upbm affinity estimate (log intensity, higher = more binding, comparable within an allelic series)"
same,binding signal,HOXD13 [1],"10.7 upbm affinity estimate (log intensity, higher = more binding, comparable within an allelic series)"
same,binding signal,HOXD13 [2],"11.9 upbm affinity estimate (log intensity, higher = more binding, comparable within an allelic series)"
same,binding signal,HOXD13 [3],"11.7 upbm affinity estimate (log intensity, higher = more binding, comparable within an allelic series)"
AATTAATG,binding signal,HOXC10,"12.2 upbm affinity estimate (log intensity, higher = more binding, comparable within an allelic series)"
same,binding signal,HOXC9,"12.8 upbm affinity estimate (log intensity, higher = more binding, comparable within an allelic series)"
TAATTAAA,binding signal,HOXC10,"12.7 upbm affinity estimate (log intensity, higher = more binding, comparable within an allelic series)"
same,binding signal,HOXC9,"13 upbm affinity estimate (log intensity, higher = more binding, comparable within an allelic series)"
same,binding signal,HOXD13 [1],"10.8 upbm affinity estimate (log intensity, higher = more binding, comparable within an allelic series)"
same,binding signal,HOXD13 [2],"11.8 upbm affinity estimate (log intensity, higher = more binding, comparable within an allelic series)"
same,binding signal,HOXD13 [3],"11.7 upbm affinity estimate (log intensity, higher = more binding, comparable within an allelic series)"
ATTAATTG,binding signal,HOXC10,"12.2 upbm affinity estimate (log intensity, higher = more binding, comparable within an allelic series)"
same,binding signal,HOXC9,"12.9 upbm affinity estimate (log intensity, higher = more binding, comparable within an allelic series)"
same,binding signal,HOXD13 [1],"10.7 upbm affinity estimate (log intensity, higher = more binding, comparable within an allelic series)"
GCAATTAA,binding signal,HOXC10,"12.4 upbm affinity estimate (log intensity, higher = more binding, comparable within an allelic series)"
same,binding signal,HOXC9,"13.1 upbm affinity estimate (log intensity, higher = more binding, comparable within an allelic series)"
ATAATTAC,binding signal,HOXC10,"12.4 upbm affinity estimate (log intensity, higher = more binding, comparable within an allelic series)"
same,binding signal,HOXC9,"13 upbm affinity estimate (log intensity, higher = more binding, comparable within an allelic series)"
CTTAATTA,binding signal,HOXC10,"12.2 upbm affinity estimate (log intensity, higher = more binding, comparable within an allelic series)"
same,binding signal,HOXC9,"12.6 upbm affinity estimate (log intensity, higher = more binding, comparable within an allelic series)"
GTAATTAA,binding signal,HOXC10,"12.7 upbm affinity estimate (log intensity, higher = more binding, comparable within an allelic series)"
same,binding signal,HOXC9,"13.2 upbm affinity estimate (log intensity, higher = more binding, comparable within an allelic series)"
TAATTACA,binding signal,HOXC10,"12.3 upbm affinity estimate (log intensity, higher = more binding, comparable within an allelic series)"
same,binding signal,HOXC9,"12.8 upbm affinity estimate (log intensity, higher = more binding, comparable within an allelic series)"
AGTAATTA,binding signal,HOXC10,"12.3 upbm affinity estimate (log intensity, higher = more binding, comparable within an allelic series)"
same,binding signal,HOXC9,"13 upbm affinity estimate (log intensity, higher = more binding, comparable within an allelic series)"
CGTAATTA,binding signal,HOXC10,"12.3 upbm affinity estimate (log intensity, higher = more binding, comparable within an allelic series)"
same,binding signal,HOXC9,"12.8 upbm affinity estimate (log intensity, higher = more binding, comparable within an allelic series)"
ATTAATTA,binding signal,HOXC10,"12.6 upbm affinity estimate (log intensity, higher = more binding, comparable within an allelic series)"
same,binding signal,HOXC9,"13.2 upbm affinity estimate (log intensity, higher = more binding, comparable within an allelic series)"
same,binding signal,HOXD13 [1],"10.8 upbm affinity estimate (log intensity, higher = more binding, comparable within an allelic series)"
same,binding signal,HOXD13 [2],"11.8 upbm affinity estimate (log intensity, higher = more binding, comparable within an allelic series)"
same,binding signal,HOXD13 [3],"11.6 upbm affinity estimate (log intensity, higher = more binding, comparable within an allelic series)"
AATAATTA,binding signal,HOXC10,"12.2 upbm affinity estimate (log intensity, higher = more binding, comparable within an allelic series)"
same,binding signal,HOXC9,"12.7 upbm affinity estimate (log intensity, higher = more binding, comparable within an allelic series)"
GGTAATTA,binding signal,HOXC10,"12.5 upbm affinity estimate (log intensity, higher = more binding, comparable within an allelic series)"
same,binding signal,HOXC9,"13.1 upbm affinity estimate (log intensity, higher = more binding, comparable within an allelic series)"
same,binding signal,NKX3-2 [4],"11.7 upbm affinity estimate (log intensity, higher = more binding, comparable within an allelic series)"
same,binding signal,NKX3-2 [5],"11.7 upbm affinity estimate (log intensity, higher = more binding, comparable within an allelic series)"
ATAATTAT,binding signal,HOXC10,"12.3 upbm affinity estimate (log intensity, higher = more binding, comparable within an allelic series)"
same,binding signal,HOXC9,"12.9 upbm affinity estimate (log intensity, higher = more binding, comparable within an allelic series)"
AATTAATA,binding signal,HOXC10,"12.2 upbm affinity estimate (log intensity, higher = more binding, comparable within an allelic series)"
same,binding signal,HOXC9,"12.7 upbm affinity estimate (log intensity, higher = more binding, comparable within an allelic series)"
same,binding signal,HOXD13 [1],"10.9 upbm affinity estimate (log intensity, higher = more binding, comparable within an allelic series)"
same,binding signal,HOXD13 [2],"11.7 upbm affinity estimate (log intensity, higher = more binding, comparable within an allelic series)"
same,binding signal,HOXD13 [3],"11.7 upbm affinity estimate (log intensity, higher = more binding, comparable within an allelic series)"
TAATTATA,binding signal,HOXC10,"12.3 upbm affinity estimate (log intensity, higher = more binding, comparable within an allelic series)"
same,binding signal,HOXC9,"12.8 upbm affinity estimate (log intensity, higher = more binding, comparable within an allelic series)"
same,binding signal,HOXD13 [1],"10.7 upbm affinity estimate (log intensity, higher = more binding, comparable within an allelic series)"
AATTAATT,binding signal,HOXC10,"12.2 upbm affinity estimate (log intensity, higher = more binding, comparable within an allelic series)"
same,binding signal,HOXC9,"12.8 upbm affinity estimate (log intensity, higher = more binding, comparable within an allelic series)"
CTAATTAA,binding signal,HOXC10,"12.2 upbm affinity estimate (log intensity, higher = more binding, comparable within an allelic series)"
same,binding signal,HOXC9,"12.6 upbm affinity estimate (log intensity, higher = more binding, comparable within an allelic series)"
same,binding signal,HOXD13 [1],"10.8 upbm affinity estimate (log intensity, higher = more binding, comparable within an allelic series)"
same,binding signal,HOXD13 [2],"11.8 upbm affinity estimate (log intensity, higher = more binding, comparable within an allelic series)"
same,binding signal,HOXD13 [3],"11.6 upbm affinity estimate (log intensity, higher = more binding, comparable within an allelic series)"
TTAATTAA,binding signal,HOXC10,"12.4 upbm affinity estimate (log intensity, higher = more binding, comparable within an allelic series)"
same,binding signal,HOXC9,"12.8 upbm affinity estimate (log intensity, higher = more binding, comparable within an allelic series)"
GATAATTA,binding signal,HOXC10,"12.2 upbm affinity estimate (log intensity, higher = more binding, comparable within an allelic series)"
same,binding signal,HOXC9,"12.8 upbm affinity estimate (log intensity, higher = more binding, comparable within an allelic series)"

# — article PMC11006913
